Measurements reported in PubChem BioAssay.
Records with an inconclusive call do not appear. Active and inactive are the calls of the source.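 The calls were made as follows, unless noted: active = normalized viability below 100% at a tested concentration; inactive = the rest.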

Columns and labels:
[1] = growth inhibition of DIPG glioma cells, dose response, cell-based, SU-DIPG-XVII, MIPE5.0, CellTiter-Glo, qHTS (AID 1347060; cut-off not given, nearly all actives have AC50 up to about 26 µM;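 as to AC50: cells exposed to compound for 48 hours before viability readout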); settings: SU-DIPG-XVII viability, CellTiter-Glo ATP luminescence
[2] = growth inhibition of DIPG glioma cells, dose response, cell-based, SU-DIPG-XIII, MIPE5.0, CellTiter-Glo, qHTS (AID 1347064; cut-off not given, nearly all actives have AC50 up to about 23 µM;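 as to AC50: cells exposed to compound for 48 hours before the viability read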); settings: SU-DIPG-XIII viability, CellTiter-Glo ATP luminescence
[3] = viability loss in pontine glioma line – cell-based, SU-DIPG-XXV, MIPE5.0, CellTiter-Glo, qHTS, dose response (AID 1347065; cut-off not given, nearly all actives have AC50 up to about 26 µM;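 also: cells exposed to compound for 48 hours before ATP readout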); settings: CellTiter-Glo ATP luminescence
[4] = JHH-DIPG-1 glioma cell viability, MIPE5.0 library, CellTiter-Glo luminescence, qHTS (AID 1347067; cut-off not given, nearly all actives have AC50 up to about 26 µM;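 also: cells exposed to compound for 48 hours before readout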); settings: JHH-DIPG-1 glioma viability, CellTiter-Glo ATP luminescence
[5] = SU-DIPG-XXV glioma cell viability, MIPE5.0 library, qHTS (AID 1347068; cut-off not given, nearly all actives have IC50 up to about 30 µM;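 as to IC50: cells exposed to compound for 48 hours before viability readout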)
[6] = sensitizers of A549 cells to miR-34 induction, primary screen, imaging, A549 dox-inducible miR-34, nuclei and caspase counts (AID 1347080;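 active = compounds whose cell count with miR-34 switched on is under 0.7 times the count with it off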); settings: A549 miR-34 inducible, Hoechst nuclei count, 48 h
[7] = survival rescue of mitochondrial mutant cells in low glucose, primary screen, MELAS cybrids, Rieske KO mouse fibroblasts, CellTiter-Glo (AID 1508586;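 active = mean z-score across replicates of 1.96 or higher in either the MELAS or the Rieske mutant cell line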;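 also: z relative to plate mean and SD of compound and empty wells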)
[8] = ovarian cancer cell viability with rucaparib, profiling panel, oncology-focused library, rucaparib conditional (AID 1508598); settings: patient-derived ovarian cancer cells, CellTiter-Glo viability, 144 h, stronger effect = lower value
[9] = LFS_MB_P medulloblastoma growth inhibition, cell-based, chromothripsis tumors, cisplatin or BGB combos (AID 1671449; in the data active = inhibition above about 80%;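 also: cells exposed for 96 hours; 0% = vehicle DMSO and 100% = killing by high DMSO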); settings: LFS_MB_P medulloblastoma cells
[10] = HDN33 neuroblastoma growth inhibition, cell-based, chromothripsis tumors, cisplatin or BGB combos (AID 1671450; in the data active = inhibition above about 80%;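 also: cells exposed to compound for four days; 0% = vehicle DMSO and 100% = cell killing by high DMSO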); settings: HDN33 neuroblastoma cells, stronger effect = higher value
[11] = ICB984 medulloblastoma cell growth inhibition, synergistic combos for chromothripsis tumors, cisplatin or BGB combos (AID 1671451; call rule not given here;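 also: cells exposed for 96 hours before readout; 0% = vehicle DMSO and 100% = killing by high DMSO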); settings: ICB984 medulloblastoma cells, drug combinations, stronger effect = higher value
[12] = LFS_MB_1R medulloblastoma cell growth inhibition, synergistic combos for chromothripsis tumors, cisplatin or BGB combos (AID 1671452; in the data active = inhibition above about 80%;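 also: cells exposed for 96 hours before readout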); settings: LFS_MB_1R medulloblastoma cells, stronger effect = higher value
[13] = HTB85 osteosarcoma cell growth inhibition, synergistic combos for chromothripsis tumors, BGB or cisplatin IC20 combos (AID 1671453; in the data active = inhibition above about 80%;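 also: cells exposed for 96 hours before readout; 0% = vehicle DMSO and 100% = high DMSO killing control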); settings: HTB85 osteosarcoma cells, drug combinations, stronger effect = higher value
[14] = CRL2098 osteosarcoma cell growth inhibition, synergistic combos for chromothripsis tumors, BGB or cisplatin IC20 combos (AID 1671454; in the data active = inhibition above about 80%;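 also: cells exposed for 96 h before readout; 0% = vehicle DMSO and 100% = killing by high DMSO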); settings: CRL2098 osteosarcoma cells, drug combinations, stronger effect = higher value
[15] = HD-MB03 medulloblastoma cell growth inhibition, synergistic combos for chromothripsis tumors, BGB or cisplatin IC20 combos (AID 1671455; in the data active = inhibition above about 83%;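 also: 0% = vehicle DMSO and 100% = high DMSO as cytotoxic control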); settings: HD-MB03 medulloblastoma cells, stronger effect = higher value
[16] = UWB1.289 ovarian carcinoma cell growth inhibition, synergistic combos for chromothripsis tumors, BGB or cisplatin combos (AID 1671456; in the data active = inhibition above about 80%;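 also: cells exposed to compound for four days; 0% = vehicle DMSO and 100% = killing by high DMSO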); settings: UWB1.289 ovarian carcinoma cells, stronger effect = higher value
[17] = MDA-MB-436 breast carcinoma cell growth inhibition, synergistic combos for chromothripsis tumors, BGB or cisplatin combos (AID 1671458; call rule not given here;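 also: cells exposed for 96 hours; 0% = vehicle DMSO and 100% = killing by high DMSO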); settings: MDA-MB-436 breast carcinoma growth inhibition, drug combinations, stronger effect = higher value
[18] = growth inhibition of BT084 medulloblastoma cells, cell-based, ICGC_MB145, cisplatin and BGB IC40 combos (AID 1671461; in the data active = inhibition above about 80%;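 also: cells exposed to drugs for 96 hours; 0% = vehicle DMSO and 100% = high DMSO full killing control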); settings: drug combinations, stronger effect = higher value
[19] = growth inhibition of RCMB18 medulloblastoma cells, cell-based, cisplatin and BGB IC40 combos (AID 1671462; in the data active = inhibition above about 80%;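 also: cells exposed to compound for four days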); settings: stronger effect = higher value
[20] = growth inhibition of CRL1545 osteosarcoma cells, cell-based, cisplatin and BGB IC20 combos (AID 1671464; in the data active = inhibition above about 80%;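 also: cells exposed to compound for 96 hours before readout; 0% = vehicle DMSO and 100% = high DMSO killing control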); settings: stronger effect = higher value
[21] = measured here: combination with BGB IC40, at 0.05 µM
[22] = measured here: with BGB IC20 combination, at 0.5 µM
[23] = measured here: with cisplatin IC20 combination, at 0.5 µM
[24] = measured here: combination with cisplatin, at 0.5 µM

SMILES: Cc1cc(C)cc(NC(=O)Cc2ccc(OC(C)(C)C(=O)O)cc2)c1
- outcome [1]: inactive
- outcome [2]: inactive
- outcome [3]: inactive
- outcome [4]: inactive
- outcome [5]: inactive
- fold change ([6]; stronger effect = lower value, cell number ratio, induced over uninduced): 0.94 (inactive)
- fold change ([6]; measured here: relative caspase fold change +Dox/-Dox): 0.66
- cell count ([6]; measured here: total cells with miR-34 induction, stronger effect = lower value): 8990
- cell count ([6]; measured here: total cells without miR-34 induction): 9560
- z-score ([7]; MELAS cybrid survival, CellTiter-Glo 48 h, stronger effect = higher value): -0.243 (inactive)
- z-score ([7]; Rieske KO mouse fibroblast survival, CellTiter-Glo 72 h): -0.194

SMILES: C#CC[C@H](c1nc2cc(Cl)ccc2c(=O)n1Nc1ccccc1)N(CCCN)C(=O)c1cccc(Cl)c1F
- AC50 [1]: 417 nM (active)
- AC50 [2]: 4680 nM (active)
- AC50 [3]: 372 nM (active)
- AC50 [4]: 742 nM (active)
- IC50 [5]: 417 nM (active)
- viability ([8]; at 0.000305 µM, OCI-C5x cells, with rucaparib 10 µM, 100% = cells with rucaparib alone): 125% (inactive)
- viability ([8]; at 0.000305 µM, OCI-C5x cells, without rucaparib): 105% (inactive)
- viability ([8]; at 0.000305 µM, OCI-P5x cells, with rucaparib 20 µM, 100% = cells with rucaparib alone): 109% (inactive)
- viability ([8]; at 0.000305 µM, OCI-P5x cells, without rucaparib): 94.3% (active)
- viability ([8]; at 0.00122 µM, OCI-C5x cells, with rucaparib 10 µM, 100% = cells with rucaparib alone): 130% (inactive)
- viability ([8]; at 0.00122 µM, OCI-C5x cells, without rucaparib): 102% (inactive)
- viability ([8]; at 0.00122 µM, OCI-P5x cells, with rucaparib 20 µM, 100% = cells with rucaparib alone): 109% (inactive)
- viability ([8]; at 0.00122 µM, OCI-P5x cells, without rucaparib): 97.9% (active)
- viability ([8]; at 0.00488 µM, OCI-C5x cells, with rucaparib 10 µM, 100% = cells with rucaparib alone): 115% (inactive)
- viability ([8]; at 0.00488 µM, OCI-C5x cells, without rucaparib): 109% (inactive)
- viability ([8]; at 0.00488 µM, OCI-P5x cells, with rucaparib 20 µM, 100% = cells with rucaparib alone): 107% (inactive)
- viability ([8]; at 0.00488 µM, OCI-P5x cells, without rucaparib): 92.1% (active)
- viability ([8]; at 0.0195 µM, OCI-C5x cells, with rucaparib 10 µM, 100% = cells with rucaparib alone): 125% (inactive)
- viability ([8]; at 0.0195 µM, OCI-C5x cells, without rucaparib): 112% (inactive)
- viability ([8]; at 0.0195 µM, OCI-P5x cells, with rucaparib 20 µM, 100% = cells with rucaparib alone): 96.2% (active)
- viability ([8]; at 0.0195 µM, OCI-P5x cells, without rucaparib): 90.6% (active)
- viability ([8]; at 0.0781 µM, OCI-C5x cells, with rucaparib 10 µM, 100% = cells with rucaparib alone): 67.5% (active)
- viability ([8]; at 0.0781 µM, OCI-C5x cells, without rucaparib): 57.4% (active)
- viability ([8]; at 0.0781 µM, OCI-P5x cells, with rucaparib 20 µM, 100% = cells with rucaparib alone): 91.9% (active)
- viability ([8]; at 0.0781 µM, OCI-P5x cells, without rucaparib): 49.8% (active)
- viability ([8]; at 0.313 µM, OCI-C5x cells, with rucaparib 10 µM, 100% = cells with rucaparib alone): 57% (active)
- viability ([8]; at 0.313 µM, OCI-C5x cells, without rucaparib): 55% (active)
- viability ([8]; at 0.313 µM, OCI-P5x cells, with rucaparib 20 µM, 100% = cells with rucaparib alone): 59.6% (active)
- viability ([8]; at 0.313 µM, OCI-P5x cells, without rucaparib): 17.5% (active)
- viability ([8]; at 1.25 µM, OCI-C5x cells, with rucaparib 10 µM, 100% = cells with rucaparib alone): 56.2% (active)
- viability ([8]; at 1.25 µM, OCI-C5x cells, without rucaparib): 46.9% (active)
- viability ([8]; at 1.25 µM, OCI-P5x cells, with rucaparib 20 µM, 100% = cells with rucaparib alone): 54.9% (active)
- viability ([8]; at 1.25 µM, OCI-P5x cells, without rucaparib): 15.7% (active)
- viability ([8]; at 5 µM, OCI-C5x cells, with rucaparib 10 µM, 100% = cells with rucaparib alone): 1.31% (active)
- viability ([8]; at 5 µM, OCI-C5x cells, without rucaparib): 3.55% (active)
- viability ([8]; at 5 µM, OCI-P5x cells, with rucaparib 20 µM, 100% = cells with rucaparib alone): 0.597% (active)
- viability ([8]; at 5 µM, OCI-P5x cells, without rucaparib): 1.54% (active)

SMILES: COc1ccc(C(=O)C2CCN(CC(=O)N(Cc3nc4c(c(=O)[nH]3)COCC4)CC3CC3)CC2)cc1
- outcome [1]: inactive
- outcome [2]: inactive
- outcome [3]: inactive
- outcome [4]: inactive
- outcome [5]: inactive
- inhibition ([9]; at 0.5 µM, stronger effect = higher value): -26.8% (inactive)
- inhibition ([9]; measured here: combination with BGB IC20, at 0.005 µM): -22.7%
- inhibition ([9]; measured here: combination with BGB IC40, at 0.005 µM): -42.7%
- inhibition [9, 21]: -55.1%
- inhibition ([9]; measured here: combination with cisplatin, at 0.5 µM, stronger effect = higher value): -22.8%
- inhibition ([9]; measured here: combination with cisplatin, at 5 µM, stronger effect = higher value): -44.7%
- inhibition ([10]; BGB combo, at 5 µM): -14.7%
- inhibition ([10]; at 0.5 µM): 19.2% (inactive)
- inhibition ([10]; cisplatin combo, at 5 µM): 9.88%
- inhibition [10, 22]: 15.5%
- inhibition [10, 23]: 24.9%
- inhibition ([10]; single agent, at 5 µM): 15.7%
- inhibition ([11]; BGB IC20 combo, at 0.005 µM): -9.62%
- inhibition ([11]; BGB IC40 combo, at 0.005 µM): -29.7%
- inhibition ([11]; BGB IC40 combo, at 0.05 µM): -4.73%
- inhibition ([11]; at 0.5 µM): -22.8% (inactive)
- inhibition ([11]; cisplatin combo, at 0.05 µM): -10.1%
- inhibition ([11]; cisplatin combo, at 0.5 µM): -15%
- inhibition ([11]; cisplatin combo, at 5 µM): -26%
- inhibition ([11]; measured here: 5 uM single agent, at 5 µM): -16%
- inhibition ([12]; at 0.5 µM): -33% (inactive)
- inhibition [12, 21]: -55.7%
- inhibition [12, 24]: -42.4%
- inhibition ([12]; measured here: combination with cisplatin, at 5 µM): -67.1%
- inhibition ([13]; at 0.5 µM): 14.2% (inactive)
- inhibition ([13]; measured here: with BGB IC20, at 0.5 µM): 33.7%
- inhibition ([13]; measured here: with BGB IC20, at 5 µM): 10.5%
- inhibition ([13]; measured here: with cisplatin IC20, at 0.5 µM): -3.3%
- inhibition ([13]; measured here: with cisplatin IC20, at 5 µM): 4.94%
- inhibition ([13]; single agent, at 5 µM): 15.4%
- inhibition ([14]; at 0.5 µM): -25.5% (inactive)
- inhibition ([14]; measured here: combination with BGB at IC20, at 0.5 µM): -15.2%
- inhibition ([14]; measured here: combination with cisplatin at IC20, at 0.5 µM): -29.9%
- inhibition ([15]; at 0.5 µM): -6.43% (inactive)
- inhibition ([15]; measured here: combo with BGB at IC20, at 0.5 µM): -11.5%
- inhibition ([15]; measured here: combo with cisplatin at IC20, at 0.5 µM): -4.57%
- inhibition ([16]; at 0.5 µM): 0.15% (inactive)
- inhibition ([16]; measured here: inhibition with BGB combination, at 0.05 µM): -7.89%
- inhibition ([16]; measured here: inhibition with cisplatin combination, at 0.05 µM): -13.7%
- inhibition ([17]; at 0.5 µM): -12.3% (inactive)
- inhibition ([17]; measured here: BGB combination, at 0.5 µM): -9.1%
- inhibition ([17]; measured here: BGB combination, at 5 µM): -21.6%
- inhibition ([17]; measured here: cisplatin combination, at 0.5 µM): -32.8%
- inhibition ([17]; measured here: cisplatin combination, at 5 µM): -17.8%
- inhibition ([18]; at 0.5 µM): -24.2% (inactive)
- inhibition ([18]; cisplatin combination, at 0.5 µM): -30.1%
- inhibition ([18]; cisplatin combination, at 5 µM): -190%
- inhibition ([18]; measured here: BGB IC40 combination 0.05 uM, at 0.05 µM): -40%
- inhibition ([18]; single agent, at 5 µM): -16.6%
- inhibition ([19]; at 0.5 µM): -19.3% (inactive)
- inhibition ([19]; cisplatin combo, at 5 µM): -12.1%
- inhibition ([19]; measured here: BGB IC40 combination, at 0.05 µM): -3.95%
- inhibition [19, 24]: -13.9%
- inhibition ([19]; single agent, at 5 µM): 8.88%
- inhibition ([20]; at 0.5 µM): 9.43% (inactive)
- inhibition [20, 22]: 5.59%
- inhibition [20, 23]: 9.92%
- inhibition ([20]; single agent, at 0.05 µM): -39.6%
- inhibition ([20]; single agent, at 5 µM): -10.3%
